Measurements: PubChem BioAssay AID1159580 (chemical genetic matrix, 2015)
Screen size: about 5,500 compounds; about 2,000 (36%) were called active. About 18% were inconclusive and are not listed. No stated cut-off is given here; in the data, active means normalized growth mostly below about 0.91 (no sharp cut-off); inconclusive means no clear call, values can overlap the other calls; inactive means mostly above about 0.92. Some of the results follow.

Experiment: chemical genetic growth profiling, strain panel (AID 1159580);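 further: tested at 20 µM; growth read once vehicle control cultures reached saturation at 30 °C; 1 = growth at the plate median or of vehicle wells; lower values mean less growth of the strain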
Details: growth OD

Measured: normalized growth

COc1ccc2c(c1C(C)C)CCC1C(C)(C)C(=O)CCC21C (stereo unspecified)
active: S. cerevisiae deletion strains, locus YNL307C, strain MCK1, active compounds read low 0.854
inactive: S. cerevisiae deletion strains, locus YAL013W, strain DEP1, active compounds read low 1 | S. cerevisiae deletion strains, locus YBR021W, strain FUR4, active compounds read low 1 | S. cerevisiae deletion strains, locus YBR229C, strain ROT2, active compounds read low 0.988 | S. cerevisiae deletion strains, locus YCL029C, strain bik1, active compounds read low 0.955 | S. cerevisiae deletion strains, locus YDL035C, strain GPR1, active compounds read low 0.972 | S. cerevisiae deletion strains, locus YDL074C, strain BRE1, active compounds read low 0.969 | S. cerevisiae deletion strains, locus YDL101C, strain DUN1, active compounds read low 0.996 | S. cerevisiae deletion strains, locus YDL134C, strain PPH21, active compounds read low 0.976 | S. cerevisiae deletion strains, locus YDL185W, strain tfp1, active compounds read low 0.982 | S. cerevisiae deletion strains, locus YDL192W, strain arf1, active compounds read low 0.974 | S. cerevisiae deletion strains, locus YDR101C, strain arx1, active compounds read low 0.981 | S. cerevisiae deletion strains, locus YDR150W, strain NUM1, active compounds read low 0.96 | S. cerevisiae deletion strains, locus YDR162C, strain NBP2, active compounds read low 0.983 | S. cerevisiae deletion strains, locus YDR318W, strain mcm21, active compounds read low 0.968 | S. cerevisiae deletion strains, locus YDR388W, active compounds read low 0.977 | S. cerevisiae deletion strains, locus YDR502C, strain sam2, active compounds read low 0.982 | S. cerevisiae deletion strains, locus YEL061C, strain CIN8, active compounds read low 0.988 | S. cerevisiae deletion strains, locus YER110C, active compounds read low 0.982 | S. cerevisiae deletion strains, locus YER155C, strain BEM2, active compounds read low 0.991 | S. cerevisiae deletion strains, locus YER167W, strain BCK2, active compounds read low 0.95 | S. cerevisiae deletion strains, locus YGL078C, strain dbp3, active compounds read low 0.977 | S. cerevisiae deletion strains, locus YGL086W, strain mad1, active compounds read low 0.961 | S. cerevisiae deletion strains, locus YGL248W, strain PDE1, active compounds read low 0.976 | S. cerevisiae deletion strains, locus YGR078C, strain PAC10, active compounds read low 1 | S. cerevisiae deletion strains, locus YGR135W, strain pre9, active compounds read low 0.984 | S. cerevisiae deletion strains, locus YGR229C, strain SMI1, active compounds read low 0.974 | S. cerevisiae deletion strains, locus YGR252W, strain gcn5, active compounds read low 0.98 | S. cerevisiae deletion strains, locus YHR030C, strain SLT2, active compounds read low 0.979 | S. cerevisiae deletion strains, locus YHR079C, strain IRE1 (second series), active compounds read low 0.96 | S. cerevisiae deletion strains, locus YHR094C, strain hxt1, active compounds read low 0.974 | S. cerevisiae deletion strains, locus YHR129C, strain ARP1, active compounds read low 0.983 | S. cerevisiae deletion strains, locus YHR200W, strain rpn10, active compounds read low 0.955 | S. cerevisiae deletion strains, locus YIL066C, strain RNR3, active compounds read low 0.979 | S. cerevisiae deletion strains, locus YIL073C, strain SPO22, active compounds read low 0.921 | S. cerevisiae deletion strains, locus YIL125W, strain kgd1, active compounds read low 0.971 | S. cerevisiae deletion strains, locus YIR030C, strain dcg1, active compounds read low 0.97 | S. cerevisiae deletion strains, locus YJL095W, strain BCK1, active compounds read low 0.954 | S. cerevisiae deletion strains, locus YJL134W, strain LCB3, active compounds read low 0.983 | S. cerevisiae deletion strains, locus YJL168C, strain set2, active compounds read low 0.984 | S. cerevisiae deletion strains, locus YJL187C, strain SWE1 (second series), active compounds read low 0.986 | S. cerevisiae deletion strains, locus YJR043C, strain POL32, active compounds read low 0.962 | S. cerevisiae deletion strains, locus YJR075W, strain HOC1, active compounds read low 1 | S. cerevisiae deletion strains, locus YKL009W, strain mrt4, active compounds read low 0.966 | S. cerevisiae deletion strains, locus YKL068W, active compounds read low 0.976 | S. cerevisiae deletion strains, locus YKL085W, strain MDH1 (second series), active compounds read low 0.967 | S. cerevisiae deletion strains, locus YKL085W, strain MDH1, active compounds read low 0.967 | S. cerevisiae deletion strains, locus YKL190W, strain CNB1, active compounds read low 0.988 | S. cerevisiae deletion strains, locus YKR001C, strain vps1, active compounds read low 0.979 | S. cerevisiae deletion strains, locus YLR039C, strain RIC1, active compounds read low 0.995 | S. cerevisiae deletion strains, locus YLR058C, strain SHM2, active compounds read low 0.981 | S. cerevisiae deletion strains, locus YLR102C, strain apc9, active compounds read low 0.978 | S. cerevisiae deletion strains, locus YLR262C, strain YPT6, active compounds read low 0.994 | S. cerevisiae deletion strains, locus YLR268W, strain sec22, active compounds read low 0.995 | S. cerevisiae deletion strains, locus YLR330W, strain CHS5, active compounds read low 0.985 | S. cerevisiae deletion strains, locus YLR342W, strain FKS1 (second series), active compounds read low 0.973 | S. cerevisiae deletion strains, locus YLR371W, strain rom2, active compounds read low 0.979 | S. cerevisiae deletion strains, locus YLR418C, strain cdc73, active compounds read low 0.946 | S. cerevisiae deletion strains, locus YML016C, strain PPZ1, active compounds read low 0.978 | S. cerevisiae deletion strains, locus YML032C, strain rad52, active compounds read low 0.964 | S. cerevisiae deletion strains, locus YML124C, strain tub3, active compounds read low 0.961 | S. cerevisiae deletion strains, locus YMR078C, strain ctf18, active compounds read low 0.96 | S. cerevisiae deletion strains, locus YMR223W, strain ubp8, active compounds read low 0.959 | S. cerevisiae deletion strains, locus YMR263W, strain SAP30, active compounds read low 1.01 | S. cerevisiae deletion strains, locus YMR307W, strain GAS1, active compounds read low 0.84 | S. cerevisiae deletion strains, locus YNL067W, strain RPL9B, active compounds read low 1.01 | S. cerevisiae deletion strains, locus YNL128W, strain TEP1, active compounds read low 1.01 | S. cerevisiae deletion strains, locus YNL153C, strain GIM3, active compounds read low 1 | S. cerevisiae deletion strains, locus YNL233W, strain BNI4, active compounds read low 0.98 | S. cerevisiae deletion strains, locus YNL250W, strain rad50, active compounds read low 0.972 | S. cerevisiae deletion strains, locus YNL271C, strain bni1, active compounds read low 0.977 | S. cerevisiae deletion strains, locus YNL298W, strain CLA4, active compounds read low 0.982 | S. cerevisiae deletion strains, locus YNL322C, strain KRE1, active compounds read low 0.992 | S. cerevisiae deletion strains, locus YNR052C, strain pop2, active compounds read low 0.991 | S. cerevisiae deletion strains, locus YOL006C, strain TOP1, active compounds read low 0.896 | S. cerevisiae deletion strains, locus YOL012C, strain htz1 1.19 | S. cerevisiae deletion strains, locus YOL147C, strain pex11, active compounds read low 0.975 | S. cerevisiae deletion strains, locus YOR061W, strain CKA2, active compounds read low 0.977 | S. cerevisiae deletion strains, locus YOR069W, strain VPS5, active compounds read low 0.983 | S. cerevisiae deletion strains, locus YOR136W, strain idh2, active compounds read low 0.981 | S. cerevisiae deletion strains, locus YOR144C, strain elg1, active compounds read low 0.978 | S. cerevisiae deletion strains, locus YOR184W, strain ser1, active compounds read low 0.899 | S. cerevisiae deletion strains, locus YOR316C, strain cot1, active compounds read low 0.967 | S. cerevisiae deletion strains, locus YPL055C, strain LGE1, active compounds read low 1.01 | S. cerevisiae deletion strains, locus YPL241C, strain CIN2, active compounds read low 0.984 | S. cerevisiae deletion strains, locus YPR119W, strain clb2, active compounds read low 0.971 | S. cerevisiae deletion strains, locus YPR141C, strain kar3, active compounds read low 0.97 | S. cerevisiae deletion strains, locus YPR163C, strain tif3, active compounds read low 0.984 | S. cerevisiae deletion strains, locus YPR167C, strain met16, active compounds read low 0.97 | S. cerevisiae deletion strains, strain wtn01, active compounds read low 0.975 | S. cerevisiae strains, strain wild type, active compounds read low 0.998
